# Data from a collection of fitness landscapes (doi:10.1126/science.1257360).
# Whole data set: some 140,000 sequences, median “enrichment ratio after two sorts for PhoP signalling” near 0, cut for the highest 2% near 11. The sample holds the highest values, similar sequences and a random draw of the others, so the mix is not that of the screen.
# B1: PhoQ; a variant is named by its letters at X, in order, P23837 (parent)
# chain: MKKLLRLFFPLSLRVRFLLATAAVVLVLSLAYGMVALIGYSVSFDKTTFRLLRGESNLFYTLAKWENNKLHVELPENIDKQSPTMTLIYDENGQLLWAQRDVPWLMKMIQPDWLKSNGFHEIEADVNDTSLLLSGDHSIQQQLQEVREDDDDAEMTHSVAVNVYPATSRMPKLTIVVVDTIPVELKSSYMVWSWFIYVLSANLLLVIPLLWVAAWWSLRPIEALAKEVRELEEHNRELLNPATTRELTSLVRNLNRLLKSERERYDKYRTTLTDLTHSLKTPLXXLQXXLRSLRSEKMSVSDAEPVMLEQISRISQQIGYYLHRASMRGGTLLSRELHPVAPLLDNLTSALNKVYQRKGVNISLDISPEISFVGEQNDFVEVMGNVLDNACKYCLEFVEISARQTDEHLYIVVEDDGPGIPLSKREVIFDRGQRVDTLRPGQGVGLAVAREITEQYEGKIVAGESMLGGARMEVIFGRQHSAPKDE
# Variants of: B1
# Assay: enrichment ratio after two sorts for PhoP signalling (ratio (wild type AVST 3.29)); higher = more functional
# Details: with PhoP (E. coli)
row,Variant,enrichment ratio
1,HWKG,≤ 0.25
2,HYVN,≤ 0.25
3,FNKS,≤ 0.25
4,WKFR,≤ 0.25
5,VMIH,≤ 0.25
6,FQCV,≤ 0.25
7,WICM,≤ 0.25
8,SRTM,1.44
9,YTTM,8.49
10,SICM,14.4
11,TTTM,19.4
12,SICL,11.3
13,GTTM,4.35
14,SITM,22.9
15,SIRL,≤ 0.25
16,KYTM,≤ 0.25
17,KYCM,≤ 0.25
18,KYCL,≤ 0.25
19,NSAY,≤ 0.25
20,MERT,≤ 0.25
21,IMPC,≤ 0.25
22,AHIW,≤ 0.25
23,YHGK,≤ 0.25
24,MHLE,≤ 0.25
25,TWGP,≤ 0.25
26,GSVG,≤ 0.25

row,Variant,enrichment ratio
1,LTTM,≤ 0.25
2,KYCQ,≤ 0.25
3,KYPM,≤ 0.25
4,SIPM,19.8
5,SIPA,0.817
6,SIGQ,10.4
7,SICQ,27.6
8,STTM,14.3
9,QETM,≤ 0.25
10,VWYY,≤ 0.25
11,EDMQ,≤ 0.25
12,VNHC,≤ 0.25
13,AYRQ,≤ 0.25
14,YGPP,≤ 0.25
15,IQKL,≤ 0.25
16,GASY,≤ 0.25
17,SPIT,≤ 0.25
18,AGYW,≤ 0.25
19,SPLH,≤ 0.25
20,ATLH,11.5
21,SSLH,11.4
22,KYLH,≤ 0.25
23,ITLH,≤ 0.25
24,KSLH,≤ 0.25
25,LTLH,≤ 0.25
26,SYLH,0.355

row,Variant,enrichment ratio
1,NSLH,≤ 0.25
2,SRLH,≤ 0.25
3,SELH,19.4
4,STLH,12.2
5,ASPV,0.706
6,LLVM,≤ 0.25
7,PRDH,≤ 0.25
8,IQGR,≤ 0.25
9,RVGK,≤ 0.25
10,TQAC,4.85
11,VIMQ,≤ 0.25
12,WTKP,≤ 0.25
13,ENII,≤ 0.25
14,YTLH,0.617
15,TTLH,19.7
16,GTLH,8.02
17,MYEQ,≤ 0.25
18,SILV,2.22
19,YGLS,7.31
20,YGLA,12.8
21,SELV,19.5
22,NELV,2.93
23,EQLV,≤ 0.25
24,TELV,25.1
25,YGLT,7.13
26,SLLV,6.62

row,Variant,enrichment ratio
1,NQLV,≤ 0.25
2,TQLV,26.3
3,QELV,≤ 0.25
4,WPNN,≤ 0.25
5,YKHG,≤ 0.25
6,AFWQ,≤ 0.25
7,GIFI,≤ 0.25
8,TQRG,≤ 0.25
9,LAFQ,2.23
10,NEYD,≤ 0.25
11,EVIK,≤ 0.25
12,QFDL,≤ 0.25
13,MRMI,≤ 0.25
14,SINK,1.25
15,RMYK,≤ 0.25
16,MILV,13
17,YTLV,15.7
18,ITLV,7.88
19,MIHK,≤ 0.25
20,CTLV,0.326
21,TTLV,17.9
22,LTLV,1.55
23,MFLV,≤ 0.25
24,GTLV,7.85
25,ATLV,12.7
26,FTLV,10.2

row,Variant,enrichment ratio
1,YYLV,≤ 0.25
2,FHSF,≤ 0.25
3,HDGN,≤ 0.25
4,TQVH,8.69
5,LPSI,≤ 0.25
6,ANRW,≤ 0.25
7,MCHW,≤ 0.25
8,GFAN,≤ 0.25
9,KGPY,≤ 0.25
10,TSLV,14.6
11,FSLV,8.86
12,SKHK,≤ 0.25
13,SFLV,1.19
14,SSLV,16.8
15,SALV,14.6
16,NSLV,2.78
17,SKLV,12
18,KQLV,≤ 0.25
19,KSLV,≤ 0.25
20,DLQF,≤ 0.25
21,PGYR,≤ 0.25
22,QDIQ,≤ 0.25
23,RNIE,≤ 0.25
24,YSWN,≤ 0.25
25,IQID,≤ 0.25
26,LDQS,≤ 0.25

row,Variant,enrichment ratio
1,YGLV,13.5
2,KYLV,≤ 0.25
3,MMLV,≤ 0.25
4,MPLV,≤ 0.25
5,QPLV,≤ 0.25
6,SYLV,0.334
7,STLV,15.4
8,NFLV,≤ 0.25
9,SPLV,≤ 0.25
10,MELV,18.1
11,DPLV,≤ 0.25
12,SQLV,11.8
13,ITPL,≤ 0.25
14,WHNG,≤ 0.25
15,TSSF,9.67
16,YPTT,≤ 0.25
17,ISMW,≤ 0.25
18,FIHY,≤ 0.25
19,QLFD,3.39
20,HRQG,≤ 0.25
21,YGDM,0.798
22,YGWM,≤ 0.25
23,YGLM,13
